Source: PubChem
SW480 rerep – induces DNA re-replication in SW480 colon adenocarcinoma cells | SW480 DNA re-replication, Hoechst DNA content imaging, 48 h | Potency, µM (titrated, usually from 46.1 µM), for inactives: top-dose re-replication activation, most hits filed as activators | 340,000 compounds, 1.8% hits; also: potency is read from the fitted curve at half-maximal effect; % of control where 0% means no effect; nearly all actives have a fitted effect of over 55% in size
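Cells (250 per well) received 23 nL compound or DMSO by pin tool and were kept 48 hr at 37 C, 5% CO2. Nuclei were then stained with Hoechst for 40 min and scanned for DNA content.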
MCF10A rerep – inducers of DNA re-replication in MCF 10A breast cells; MCF 10A DNA re-replication, Hoechst nuclear intensity, 48 h; Potency, µM (highest dose often 46.1 µM), for the others: top-dose activity, positive = re-replication, hits mostly activators; 350,000 compounds, 2.9% hits; AID 624296; also: potency is read from the fitted curve at half-maximal effect; % of control where 0% means no effect; nearly all actives have a fitted effect of over 50% in size
KB-V1 cytotox – kills drug-selected multidrug resistant KB-V1 cells | KB-V1 MDR cells viability, CellTiter-Glo, 72 h | Potency, µM (doses to about 46.1 µM), usual class: cytotoxic | 400,000 compounds, 3.4% hits | AID 1347076; also: potency is read from the fitted curve at half-maximal effect; % is scaled to controls: 0 for no effect and ±100 for the full control effect; nearly all actives have a fitted effect of over 60% in size
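KB-V1 MDR subline cells in DMEM (phenol-red free, 10% FBS) exposed to compounds in qHTS concentration series for 72 h at 37 degrees C. Viability read by CellTiter-Glo luminescence; concentration-effect curves fitted after normalization and correction.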
KB-3-1 tox – kills parental KB-3-1 adenocarcinoma cells. AID 1347075. Potency, µM (series often up to 46.1 µM), hits mostly cytotoxic. 400,000 compounds, 1.4% hits. KB-3-1 viability, CellTiter-Glo ATP luminescence, 72 h; also: potency is read from the fitted curve at half-maximal effect; % is scaled to controls: 0 for no effect and ±100 for the full control effect; nearly all actives have a fitted effect of over 60% in size
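Luminescent ATP read-out (CellTiter-Glo) measures survival of drug-naive KB-3-1 cells after 72 h compound exposure at 37 °C. Titration series was screened from lowest to highest concentration, with DMSO vehicle plates as background controls.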
IL1B secr inh – inflammasome signaling inhibition, IL-1 beta readout; 360,000 compounds, 4.7% hits; AID 743279; THP-1 LPS/ATP IL-1B secretion, AlphaLISA, 16 h; stronger effect = lower value; activity change, % at 57.5 µM; in the data active = activity change below about -50%; inconclusive = mostly about -30% to -49%; also: % is scaled to controls: 0 for no effect and ±100 for the full control effect
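Secreted IL-1B measured by AlphaLISA bead assay after 16 h compound exposure of THP-1 cells; compounds (final up to 57.5 uM) added 1 h before LPS (250 ng/mL) and ATP (1.25 mM) stimulation; lower signal means less secretion.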
* hit, by the source's call; i = inactive; ? = inconclusive; · = no result given. Hits are enriched below; roughly 9.9% of the tested compounds scored in any of these assays. Unless noted, calls follow the shape of the dose curve; as a rule, active = well fitted curve in the direction sought with a large enough effect; inconclusive = small, poorly fitted or top-dose-only effect, or another doubt; inactive = no such curve, though single readings can be large; an effect the other way counts as inactive or inconclusive.

SMILES	SW480 rerep	MCF10A rerep	KB-V1 cytotox	KB-3-1 tox	IL1B secr inh
CC1(C)CC(=O)C2=C(C1)NC1=C(C(=O)c3ccccc31)C2c1ccc(Cl)cc1 (stereo unspecified)	3.2%	?	14.6µM*	?	-54.2*
CCOc1ccc(S(=O)(=O)NCCCn2ccnc2)cc1	-8.0%	23.1µM*	?	i	15.0
CC(C)(C)NC(=O)C(c1ccc(F)cc1)N(Cc1ccco1)C(=O)c1csnn1 (stereo unspecified)	-2.4%	0.7%	i	i	-28.9
COc1cccc(C2N=C(c3ccccc3C)NO2)c1OC (stereo unspecified)	1.1%	-0.6%	i	i	-5.9
CC(C)(C)c1nc(SCC(=O)NNC(=O)c2ccccc2)c2ccccc2n1	-0.1%	?	?	i	-91.3*
CN(Cc1nc(-c2ccncc2)no1)S(=O)(=O)c1ccc(Cl)cc1	-4.9%	-6.4%	14.6µM*	i	6.5
O=C1c2c(Br)c(Br)c(Br)c(Br)c2C(=O)N1c1ccccn1	-21.9%	0.651µM*	i	i	?
Cc1cc(C)cc(Nc2c3c(nc4ncnn24)CCC3)c1	?	?	2.06µM*	i	62.0
CC(C)(C)NC(=O)C(c1ccco1)N(Cc1ccc2c(c1)OCO2)C(=O)c1snc(C(N)=O)c1N (stereo unspecified)	15.0%	1.2%	i	i	?
O=C(Nc1cccc(S(=O)(=O)C(F)F)c1)c1ccc(S(=O)(=O)N2CCCC2)cc1	?	?	i	i	-88.2*
CCOC(=O)C1CCN(C(=O)c2ccc(C)o2)CC1	-4.3%	5.4%	i	i	-1.3
O=C(Nc1nc(-c2cccs2)c(-c2ccccc2)s1)c1ccco1	1.0%	?	i	i	-53.6*
OC[C@H]1O[C@H](OC[C@H]2OC(O)[C@H](O)[C@@H](O)[C@@H]2O)[C@H](O)[C@@H](O)[C@@H]1O (stereo partly specified)	10.0%	-6.8%	i	i	2.8
CCCCNCc1cc(Cl)c(OCCC)c(OCC)c1	?	5.8%	16.4µM*	i	-63.9*
CCC(NC(=O)c1ccccc1NC(=O)c1ccccc1)C(=O)NNC(=O)c1cccnc1 (stereo unspecified)	2.0%	-1.4%	i	i	0.0
COc1ccc(C(=O)N[C@H](C(=O)NCCCn2nc(C)cc2C)C(C)C)cc1	1.0%	0.9%	14.6µM*	i	-4.9
CC1CC(C)(C)Nc2ccc(OC(=O)c3ccco3)cc21 (stereo unspecified)	?	14.6µM*	?	?	-114.0*
Cc1cc(S(=O)(=O)NCCCN2CCOCC2)c(Cl)cc1Cl	-5.7%	27.7%	?	i	-5.3
Cc1ccc2ncnc(NCc3ccco3)c2c1	·	·	i	?	·
Fc1ccc(-n2cc(-c3ccccc3)c3c(N4CCOCC4)ncnc32)cc1	14.1%	?	?	i	-5.5
Cc1cc(C)cc(OCC(=O)NNC(=O)CC(C)c2ccccc2)c1 (stereo unspecified)	·	·	i	i	-20.2
COc1ccc2[nH]c3c(c2c1)CCN1C(=O)C(CC(=O)NCC24CC5CC(CC(C5)C2)C4)C[C@H](C(=O)N2CCCCC2)[C@@]31C (stereo partly specified)	0.6%	?	?	?	-64.2*
Cc1ccc(-c2cc(C(=O)NCC(c3ccccc3)N(C)C)c3ccccc3n2)o1 (stereo unspecified)	25.9µM*	?	i	i	-28.0
COc1cc2c3nnc(-c4ccc(F)cc4)c-3cn(Cc3ccccc3)c2cc1OC	?	?	i	?	-95.0*
Cc1ccccc1C=Nc1ccccc1C(N)=O	4.11µM*	3.26µM*	?	3.66µM*	-1.4
SMILES	SW480 rerep	MCF10A rerep	KB-V1 cytotox	KB-3-1 tox	IL1B secr inh
CCOC(=O)[C@@H]1[C@H]2COc3ccccc3[C@H]2N2C(=O)N(c3ccc(Br)cc3)C(=O)[C@]12C	-9.1%	0.4%	i	i	-1.0
CCc1ccc(N(C(=O)c2snc(C(N)=O)c2N)C(C(=O)NC2CCCC2)c2ccco2)cc1 (stereo unspecified)	?	6.51µM*	23.1µM*	?	-63.5*
Cc1c(C(=O)OC2CCCCC2)[nH]c2c1C(=O)CC(c1ccccc1)C2 (stereo unspecified)	·	·	?	i	·
Cc1cccc(CC(=O)NCCS(=O)(=O)N2CCN(c3cccc(Cl)c3)CC2)c1	9.6%	1.6%	?	i	-1.8
COc1ccc(N(C(=O)Cc2cccs2)C(C(=O)NC2CCCC2)c2ccncc2)cc1 (stereo unspecified)	-1.8%	-1.0%	?	i	-4.2
COc1ccc(-c2cc(C(=O)Nc3ccc(Br)cc3)no2)cc1	7.0%	13.0%	i	i	-11.7
